Only some compounds are listed: those with a hit (about 2.3% of all), similar ones and a draw of the others.
HttQ103 aggreg: mutant huntingtin aggregation inhibition | PC12 HttQ103-GFP aggregates, Acumen cytometry, 40 h | Potency, µM (highest dose often 46.1 µM), inactives show at the top dose activity change, negative = inhibition, hits mostly inhibitors | actives 1.1% (n = 220,000); also: potency is read from the fitted curve at half-maximal effect; % is scaled to controls: 0 for no effect and ±100 for the full control effect; nearly all actives have a fitted effect of over 60% in size
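Steps: seed 1500 PC12 HTTQ103-GFP cells/well; add tebufenozide, 100 nM final; add compound titration; add ATPLite reagent; quantify GFP aggregates by laser scanning cytometry.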
Coupling enz: counter-screen for Giardia aldolase inhibitors: coupling enzyme system. activity change, negative = inhibition, % at 58.2 µM, hits read low. coupling enzyme system counterscreen, AmpLite Red fluorescence. actives 0.67% (n = 290,000); in the data active = activity change below about -30%; also: % is scaled to controls: 0 for no effect and ±100 for the full control effect
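First, compound is pin-transferred into glyceraldehyde-3-phosphate coupling-enzyme reagent at 57.5 uM final and held 10 min at RT. Next, substrate, coupling system and AmpLite Red are added. After 20 min RT, fluorescence (525/598 nm) is read.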
GoLoco inh red: inhibitors of human Gai1-RGS12 GoLoco interaction (red fluorophore). P63096. Gai1:RGS12 GoLoco peptide FP, rhodamine, 10 min. Potency, µM (top dose mostly 61.6 µM), inactives show at the top dose activity, negative = inhibition, usual class: inhibitors. actives 0.44% (n = 230,000). AID 880; active = well fitted inhibition curve with a large enough effect, not every such curve was filed as active; inactive = no such curve, though single readings can be large or run the other way; also: potency is read from the fitted curve at half-maximal effect; % is scaled to controls: 0 for no effect and ±100 for the full control effect; nearly all actives have a fitted effect of over 30% in size
Target sequence (P63096 whole entry, looked up): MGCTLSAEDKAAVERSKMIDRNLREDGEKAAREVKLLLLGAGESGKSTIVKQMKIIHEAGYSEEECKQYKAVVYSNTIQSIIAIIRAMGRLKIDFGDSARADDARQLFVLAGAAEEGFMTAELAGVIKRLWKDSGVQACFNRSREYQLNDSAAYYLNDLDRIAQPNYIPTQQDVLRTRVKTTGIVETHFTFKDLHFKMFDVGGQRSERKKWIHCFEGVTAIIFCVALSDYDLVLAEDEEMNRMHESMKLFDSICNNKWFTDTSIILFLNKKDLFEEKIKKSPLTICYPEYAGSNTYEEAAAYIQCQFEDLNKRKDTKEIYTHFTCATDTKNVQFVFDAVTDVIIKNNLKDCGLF
VDR inhibitor: vitamin D3 receptor (human) inhibition | VDR-SRC2-3 peptide fluorescence polarization, 2 h | Potency, µM, for inactives: max response, negative = inhibition, hits mostly inhibitors | actives 0.93% (n = 400,000); also: potency is read from the fitted curve at half-maximal effect; % is scaled to controls: 0 for no effect and ±100 for the full control effect
Target sequence (P11473 whole entry, looked up): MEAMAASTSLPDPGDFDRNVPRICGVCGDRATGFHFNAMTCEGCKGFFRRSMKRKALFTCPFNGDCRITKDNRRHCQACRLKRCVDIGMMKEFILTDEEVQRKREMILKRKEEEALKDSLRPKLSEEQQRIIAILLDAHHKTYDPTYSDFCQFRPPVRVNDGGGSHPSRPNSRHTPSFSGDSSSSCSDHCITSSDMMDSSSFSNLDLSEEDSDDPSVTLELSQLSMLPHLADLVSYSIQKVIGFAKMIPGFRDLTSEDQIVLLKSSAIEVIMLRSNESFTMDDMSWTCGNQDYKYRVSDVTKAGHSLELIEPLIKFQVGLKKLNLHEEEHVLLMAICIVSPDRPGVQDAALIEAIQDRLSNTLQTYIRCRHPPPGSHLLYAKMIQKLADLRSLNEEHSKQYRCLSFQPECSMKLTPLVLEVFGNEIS
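Two reagent solutions held at 4 deg C in the dark were dispensed, compounds pinned at 23 nl, and the mixture incubated 2 h at room temperature. Read-out: fluorescence polarization of VDR–SRC2-3 peptide binding.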
KDM4E inh: inhibitors of human JMJD2E histone demethylase; B2RXH2; AID 2147; Potency, µM (titrated, usually from 57.1 µM), without a hit: top-dose activity change, negative = inhibition, hits mostly inhibitors; actives 1.6% (n = 230,000); JMJD2E catalytic domain, FDH-coupled NADH fluorescence (FDH is formaldehyde dehydrogenase);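 also: potency is read from the fitted curve at half-maximal effect; 0% = wells with enzyme and -100% = buffer wells without enzyme; nearly all actives have a fitted effect of over 50% in size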
HTT cytoprotect: Huntington cell model cytoprotection by ATP luminescence | PC12 HTT-Q103 induced, cytoprotection, ATP luminescence, 40 h | Potency, µM (titrated, usually from 56.4 µM), for the others: cytoprotection (ATP increase), hits mostly activators | actives 0.14% (n = 230,000) | AID 1471; also: potency is read from the fitted curve at half-maximal effect; % of control where 0% means no effect; nearly all actives have a fitted effect of over 45% in size
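Quantitative HTS on tebufenozide-induced (100 nM) PC12 cells expressing HTTQ103 exon 1–GFP; compounds tested as a concentration series; survival measured via cellular ATP.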
Active calls of the source: *; i = inactive; ? = inconclusive; . = no result shown; ! = a repeat was not active; [ ] = remark or other dose. Unless noted, calls follow the shape of the dose curve; as a rule, active = well fitted curve in the direction sought with a large enough effect; inconclusive = small, poorly fitted or top-dose-only effect, or another doubt; inactive = no such curve, though single readings can be large; an effect the other way counts as inactive or inconclusive.

SMILES	HttQ103 aggreg	Coupling enz	GoLoco inh red	VDR inhibitor	KDM4E inh	HTT cytoprotect
Cc1ccccc1/C=C/C1=NCCN1	.	.	-5.7%	2.6%	17.8µM*	.
Cc1cc(C)nc(N/N=C2/CCCC/C2=C\c2ccccc2)n1	4.47µM*	-0.6	1.5%	-13.2%	22.9%	-55.4%[10 µM]
COCCCNC(=S)Nc1cccc2ncccc12	-25.2%	-33.1*	14.7%	-18.5%	-10.3%	-2.2%
C/C=C(/C)C#N	.	.	7.3%	.	.	?
C=CCN(CC=C)C(=S)NC(=O)c1ccc(OC)cc1	.	2.7	15.6%	-3.6%	-6.8%	.
COc1ccccc1NS(=O)(=O)c1cc(NC(=O)c2sccc2C)ccc1N1CCCC1	26.8%	-8.1	21.5%	89.1µM*	?	-25.3%
O=C(/C=C/c1ccccc1)CC(O)(c1ccccc1)C(F)(F)F (stereo unspecified)	11.1%	-2.2	19.2%	-88.3%	3.8%	-38.3%
CCCCNS(=O)(=O)c1cc2c3c(c1)CCN3C(=O)CC2	.	3.2	.	2.9%	.	.
Cc1ccc(S(=O)(=O)/N=C2/C=C(Sc3ncn[nH]3)C(=O)c3ccccc32)c(C)c1	5.01µM*	-62.7*	-27.2%	.	8.91µM*	-19.3%[10 µM]
CCN(Cc1ccncc1)Cc1nc(Cc2ccccc2Cl)no1	17.8µM*	3.4	15.8%	-17.6%	5.6%	-12.0%
Cc1onc(-c2ccccc2)c1C(=O)NC(=S)NNC(=O)c1ccccc1O	?	-2.8	4.2%	-2.3%	17.8µM*	.
O=C(O)c1ccc2c(c1)C(=O)N([C@H](Cc1c[nH]c3ccccc13)C(=O)O)C2=O	.	6.0	.	.	.	.
CCc1ccc(OCC(=O)O/N=C(\N)c2ccncc2)c(Br)c1	.	.	.	-4.8%	.	.
COc1cc2c3nnc(-c4ccc(F)cc4)c-3cn(Cc3cccc(F)c3)c2cc1OC	10µM*	1.5	58.0%	65.8%	?	-23.4%
CCOc1ccc(C2C(C#N)=C(N)SC(N)=C2C#N)c(OCC)c1	11.2%	-37.0*	20.4%	?	?	4.1%[10 µM]
Cc1ccc(NC(=O)c2ccc(NS(=O)(=O)c3cccc4cccnc34)cc2)cc1	.	-1.7	.	19.0%	.	.
Oc1cccc2ccc(/C=C/c3c(F)cccc3Cl)nc12	?	-2.1	-5.6%	17.6%	28.2µM*	-53.1%
C/C(=C\C(=O)c1ccccc1)Nc1ccc(O)cc1	12.7%	-31.4*	-4.2%	-24.6%	-29.0%	-27.2%
COC(=O)CSC(C)C(=O)Nc1nnc(C(C)C)s1 (stereo unspecified)	-5.2%	0.1	-8.8%	-9.6%	11.4%	3.16µM*
CC(=O)c1ccc(NS(=O)(=O)c2cccc(S(=O)(=O)c3ccc(Cl)cc3)c2)cc1	.	.	.	2.3%	.	.
Cc1ccc(C(C[N+](=O)[O-])c2c(-c3ccccc3O)[nH][nH]c2=O)cc1 (stereo unspecified)	?	-5.5	9.9%	22.4µM*	?	14.6%[10 µM]
Fc1ccccc1/C=C1\CCCC2=C1NC(=S)NC2c1ccccc1F (stereo unspecified)	?	0.3	5.9%	-7.4%	?	-40.4%
O=C(N/N=C/c1cc(Br)c(Br)o1)c1cccnc1	-3.4%	-55.3*	2.1%	-18.3%	-6.4%	23.2%[1.9 µM]
COc1ccc(/C=N/Nc2snc(SC)c2C#N)cc1OC	-7.0%	.	-4.4%	12.2%	i	-23.7%
Cc1cccc(-n2c(SCC(=O)c3ccccc3)nnc2-c2ccc(Br)cc2)c1	.	.	.	3.1%	.	.
SMILES	HttQ103 aggreg	Coupling enz	GoLoco inh red	VDR inhibitor	KDM4E inh	HTT cytoprotect
O=C(NC(=S)Nc1cccc2ncccc12)c1ccco1	3.4%	0.6	-2.5%	-13.9%	5.8%	-4.4%
S=C1NC2=C(CCC/C2=C\c2ccccc2)C(c2ccccc2)N1 (stereo unspecified)	30.1%	1.9	12.2%	89.1µM*	-11.5%	-4.3%[10 µM]
CCN1/C(=C\C(=S)Nc2ccccc2)Sc2ccccc21	16.9%[9.22 µM]	-2.0	35.1%	?	-12.0%	22.9%[10 µM]
COc1cc(CNc2ccc(N3CCN(C(C)=O)CC3)cc2)ccc1OCc1ccccc1	3.3%[9.22 µM]	-3.7	4.0%	-7.8%	15.8µM*	2.6%[10 µM]
N#Cc1cccc(NC(=O)CSc2ccc3c4c(cccc24)C(=O)c2ccccc2-3)c1	7.94µM*	-0.8	11.2µM*	3.3%	8.4%	-29.2%
CC12CC(NC(=O)N1c1cccc(C(=O)N3CCCCC3)c1)c1ccccc1O2 (stereo unspecified)	.	.	.	2.7%	.	.
O=C(N/N=C/c1ccc2c(c1)OCO2)c1ccccn1	17.6%	-2.0	4.3%	-7.5%	1.4%	-97.1%
CCOC(=O)COc1ccc(C(=O)Nc2cccc(Cl)c2C)cc1	-3.5%[9.22 µM]	0.4	9.2%	-4.3%	-5.5%	-6.5%
Cc1ccnc(NC(=O)CNC(=O)c2ccc(Br)o2)c1	.	.	.	-1.8%	.	.
O=C(CCCCCNC(=O)c1ccccc1)N/N=C/c1ccc(O)cc1O	-30.8%	0.5	15.6%	-10.5%	20µM*	10.5%[10 µM]
N#Cc1c(N)oc(-c2ccc3c(c2)OCO3)c1-c1ccc2c(c1)OCO2	4.6%	-38.3*	109.2%	-11.5%	?	10.9%[10 µM]
COC(=O)C(Cc1ccccc1)N1CCS(=O)(=O)CC1 (stereo unspecified)	7.6%[9.22 µM]	-1.6	4.1%	-7.2%	6.1%	-22.0%
CC(C)=CCC/C(C)=C/CC/C(C)=C/CC/C(C)=C/CC1=C(C)C(=O)c2ccccc2C1=O	8.8%[9.22 µM]	-33.7*	11.9%	?	-6.8%	14.3%[10 µM]
CCN1C(=O)[C@H]2[C@@H](c3ccc(-c4cccc(Cl)c4)cc3)N[C@@](C)(C(=O)OC)[C@H]2C1=O	.	.	.	-23.2%	.	.
Cc1ccc(NC(=O)C[n+]2ccn(C3=C([O-])c4ccccc4C3=O)c2)cc1	-7.1%	1.7	7.8%	-25.5%	-9.0%	?
Cc1ccc(Nc2c(-c3ccccn3)nc3cc(C)ccn23)cc1	7.94µM*	0.5	2.9%	22.9%	0.3%	-116.3%
CCC(=O)c1ccc(OCC(O)Cn2c(C)nc3ccccc32)cc1 (stereo unspecified)	11.2µM*	5.1	4.9%	-1.4%	1.7%	-14.3%[10 µM]
COc1cccc(CN2CCNC(=O)C2CC(=O)N2CCCCO2)c1OC (stereo unspecified)	12.4%[9.22 µM]	-44.6*	-25.5%	-10.2%	-3.7%	-2.3%[10 µM]
